# Assay outcomes from PubChem BioAssay.
# DUSP3 inh – DUSP3 (human) phosphatase inhibition; AID 1654; 290,000 compounds, 0.52% hits; P51452; inhibition, % at 13.3 µM; recombinant VHR phosphatase, pNPP absorbance; in the data active = inhibition above about 50%
# Target sequence (P51452 whole entry, looked up): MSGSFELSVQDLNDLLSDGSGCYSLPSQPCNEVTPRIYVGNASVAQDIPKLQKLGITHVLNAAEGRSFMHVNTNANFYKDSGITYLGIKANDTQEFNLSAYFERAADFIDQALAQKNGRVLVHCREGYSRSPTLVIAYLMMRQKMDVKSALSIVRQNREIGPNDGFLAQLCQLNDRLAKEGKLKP
# Mtb FBA inh – inhibits M. tuberculosis FBA enzyme. 360,000 compounds, 2.3% hits. P9WQA3. inhibition, % at 1 µM. purified M. tuberculosis FBA, fluorescence read-out; in the data active = inhibition above about 27%;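 also: 0% = vehicle and 100% = reference inhibitor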
# Target sequence (P9WQA3 whole entry, looked up): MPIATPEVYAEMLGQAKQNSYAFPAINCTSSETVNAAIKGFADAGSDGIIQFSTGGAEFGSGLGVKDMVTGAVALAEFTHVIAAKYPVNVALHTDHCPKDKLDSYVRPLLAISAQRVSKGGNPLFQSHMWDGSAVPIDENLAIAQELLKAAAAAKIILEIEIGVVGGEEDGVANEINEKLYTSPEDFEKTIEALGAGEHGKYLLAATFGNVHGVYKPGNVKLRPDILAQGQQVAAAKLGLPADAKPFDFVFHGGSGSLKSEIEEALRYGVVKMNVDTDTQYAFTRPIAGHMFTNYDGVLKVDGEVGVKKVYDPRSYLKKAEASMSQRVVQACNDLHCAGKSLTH
# Mtb hypoxia rep – Mtb hypoxia fluorescent reporter inhibition; M. tuberculosis hypoxia-regulated fluorescent reporter, fluorescence; fluorescence inhibition, % (concentration not given with the values); 300,000 compounds, 0.1% hits; AID 1159583; in the data active = fluorescence inhibition mostly above about 23%, no sharp cut-off; inactive = mostly below about 17%
# GDH-TPI counter-1 – inhibits GDH-TPI coupling enzymes, artifact for Mtb FBA screen. GDH-TPI coupled enzyme counterscreen, NADH absorbance. inhibition, % at 4.8 µM. 360,000 compounds, 1.2% hits; in the data active = inhibition above about 30%;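 also: 0% = DMSO wells and 100% = wells lacking the enzyme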
# Mtb bLac sens – beta-lactam sensitization of Mtb H37Rv; M. tuberculosis H37Rv growth with meropenem, percent inhibition; inhibition, % at 25 µM; 330,000 compounds, 0.27% hits;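 also: growth measured after seven days incubation then overnight dye step; 0% = bacteria only wells and 100% = bacteria with antibiotic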
# Mtb FBA inh conf – Mtb FBA inhibition, confirmed | 5,600 compounds, 78% hits | AID 651616 | shares compounds with Mtb FBA inh | purified M. tuberculosis FBA, fluorescence read-out | inhibition, % at 1 µM; in the data active = inhibition above about 27%;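 also: 0% = vehicle wells and 100% = reference inhibitor wells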
# GDH-TPI counter-2 – inhibits GDH-TPI coupling enzymes, flagging Mtb FBA hits; AID 652141; GDH-TPI coupled enzyme counterscreen, fluorescence; shares compounds with Mtb FBA inh; inhibition, % at 1 µM; 5,600 compounds, 81% hits; in the data active = inhibition above about 10%
# GDH-TPI dose – inhibits GDH-TPI coupling enzymes in dose response. shares compounds with Mtb FBA inh. GDH-TPI coupled enzyme assay, fluorescence, artifact counterscreen. IC50, µM. 170 compounds, 79% hits. AID 652145
# Starred values were filed as active, the others as inactive; ? = inconclusive; . = no result given; + = active, no number. A selection: hits, their analogues and other compounds. The true share with any hit is near 3.6%. Unless noted, no rule for the calls is given here.
SMILES,DUSP3 inh,Mtb FBA inh,Mtb hypoxia rep,GDH-TPI counter-1,Mtb bLac sens,Mtb FBA inh conf,GDH-TPI counter-2,others
Cc1ccc(-c2nc(C#N)c(NCc3ccco3)o2)cc1,-15.6,91.9*,.,10.7,38.0,54.2*,40.9*,
COc1ccccc1C=Nn1cnnc1,.,.,-2.1,.,.,.,.,
C#CCOCCOCCOCCNc1nc(N2CCN(C(=O)C(CCC(=O)O)n3cc(C(N)CC(C)C)nn3)CC2)nc(N2CCN(C(=O)C(C(C)CC)n3cc(C(N)COC(=O)C(F)(F)F)nn3)CC2)n1 (stereo not given),.,.,11.1,.,.,.,.,
O=C(NN=Cc1ccc(Cl)cc1)C1=NOC2COC3(CCN(c4ccc([N+](=O)[O-])cc4)CC3)OCC12 (stereo not given),.,.,2.3,.,.,.,.,
O=C(O)CCc1nn2cc(-c3ccccc3)nc2[nH]c1=O,22.0,44.9*,-9.3,17.9,-8.6,113.5*,92.0*,
Clc1cccc(-c2ccc(C=Nn3cnnc3)o2)c1,.,.,-0.5,.,.,.,.,
COc1ccc(-c2nc(C#N)c(N3CCN(c4cccc(Cl)c4)CC3)o2)cc1OC,23.8,-0.2,0.9,8.7,0.6,.,.,
Cc1ccc2nc3c(cc(C(=O)NCCN4CCOCC4)c(=N)n3CCCN3CCOCC3)c(=O)n2c1,16.3,78.3*,.,5.4,-4.6,61.3*,42.3*,
CC(OC(=O)N(C)Cc1ccccc1)C1O[C@]2(C)CCCCC1O2 (stereo not given in full),.,.,7.4,.,.,.,.,
CCn1c(=O)c2cc(C(=O)NC(C)C)sc2c2ccccc21,38.8,44.2*,6.8,5.3,-6.3,.,+,
NS(=O)(=O)c1ccc(NC(=O)COC(=O)COc2ccc3ccccc3c2)cc1,-10.4,42.3*,2.3,5.0,-5.5,55.5*,37.4*,
Cc1c(OCC(=O)NC(Cc2ccc(Cl)cc2)C(=O)O)ccc2c(-c3ccccc3)cc(=O)oc12 (stereo not given),16.5,3.9,.,17.6,-3.8,.,.,
Cc1cc(C)c2cc(C#N)c(NCCNC(=S)NCCCN3CCOCC3)nc2c1,31.2,23.5,12.7,-1.3,-1.1,.,.,
CCOc1c2ccc(C(=O)NCc3ccc4c(c3)OCO4)cc2nn1CCOC,6.4,49.4*,2.7,-5.8,-0.3,1.9,-5.2,
CCc1ccc2oc(-c3cccc(N)c3)nc2c1,0.2,62.6*,-0.4,3.8,98.3,126.9*,103.8*,
C=C(C)C(=O)Nc1cccc(C2=NOC3(C2)CC(C(N)=O)N(C(=O)c2ccc(Cl)cc2)C3)c1 (stereo not given),.,.,3.4,.,.,.,.,
Cc1cc(C(=O)NN)c2cc(Br)ccc2n1,-0.2,5.2,12.3,1.9,11.3,.,.,
CCN(CC)CCN1C(=O)c2ccccc2NC1c1ccc(C)cc1 (stereo not given),14.6,78.8*,13.3,9.9,?,63.3*,38.5*,
Cc1cc(C)n(CCC(=O)NN=Cc2ccc(Cl)c([N+](=O)[O-])c2)n1,.,.,2.7,.,.,.,.,
CCOC(=O)c1cn(Cc2ccccc2)c2cc(C)nn2c1=O,35.5,52.5*,14.5,2.4,6.2,103.5*,86.5*,
CCOC(=O)c1cnn2c(N)c(C#N)cnc12,1.2,28.9*,2.2,26.0,2.9,50.7*,37.0*,
Cc1cc(C(=O)N/N=C/c2ccc(-c3ccc([N+](=O)[O-])cc3Cl)o2)n[nH]1,16.0,0.0,.,21.7,93.9,.,.,
Nc1nc2ncc(CNc3ccc(C(=O)N[C@@H](CCC(=O)O)C(=O)O)cc3)nc2c(=O)[nH]1,24.7,44.3*,.,16.7,0.2,113.1*,90.1*,
Cc1ccc(NC(=O)CN(C)C(=O)C(C)OC(=O)c2ccccc2NCCO)cc1 (stereo not given),.,92.4*,7.3,8.0,-2.7,98.0*,72.9*,
CCCCn1c(N)c(N(CC(C)C)C(=O)CSc2n[nH]c(-c3ccc(C)cc3)n2)c(=O)[nH]c1=O,.,67.1*,-1.1,13.8,0.0,69.5*,44.3*,
SMILES,DUSP3 inh,Mtb FBA inh,Mtb hypoxia rep,GDH-TPI counter-1,Mtb bLac sens,Mtb FBA inh conf,GDH-TPI counter-2,others
Cc1ccc2[nH]c(-c3cccc(F)c3)cc(=O)c2c1,-14.6,11.0,4.5,15.1,2.5,.,.,
Cn1cccc1C=NNC(=O)CSc1nc2ccccc2n1C,.,.,0.3,.,.,.,.,
C#CCOCCOCCOCCNc1nc(N2CCN(C(=O)Cn3cc(CCCCN)nn3)CC2)nc(N2CCN(C(=O)C(C)n3cc(CCC(=O)O)nn3)CC2)n1 (stereo not given),.,.,0.1,.,.,.,.,
COC(CNC(=O)c1ccc2nc3ccccc3c(=O)n2c1)OC,39.7,61.0*,-1.0,18.0,2.2,+,+,
C[C@H](O)C(=O)C1=Nc2c(nc(N)[nH]c2=O)NC1,.,27.0*,.,18.8,-2.5,40.8*,33.1*,
CC(C(O)c1ccccc1)N(C)C(=O)C(N)Cc1ccccc1 (stereo not given),.,.,-0.9,.,.,.,.,
Cc1ccc(N/N=C/c2cccnc2)cc1,-2.7,-0.2,.,18.5,?,.,.,
O=C(COc1ccc2c(c1)oc(=O)c1ccccc12)NC(Cc1ccc(Cl)cc1)C(=O)O (stereo not given),28.8,74.2*,.,12.8,-2.3,186.4*,132.3*,
COC(=O)C(C)NC(=S)N1CCN(c2c(F)cc3c(=O)c(C(=O)O)cn(C4CC4)c3c2OC)CC1C (stereo not given),17.2,30.1*,.,27.3,99.7,+,+,
N=c1c(C(=O)NCCN2CCOCC2)cc2c(=O)n3ccccc3nc2n1Cc1ccc(F)cc1,10.4,40.3*,9.8,0.0,7.1,102.8*,80.7*,
CC(=O)Oc1ccc(C=NNC(=O)CCSc2ccccc2)cc1,.,.,9.1,.,.,.,.,
Cc1ccc(C)c(N(C(=O)c2snc(C(N)=O)c2N)C(C(=O)NCC2CCCO2)c2cccs2)c1 (stereo not given),14.7,35.8*,3.6,0.3,-7.1,18.9,7.1,
COc1cc2c(cc1OC)C(C1C(=O)CC(C)CC1=O)N(C(=O)CCl)CC2 (stereo not given),17.7,30.9*,10.6,1.2,2.6,10.8,5.4,GDH-TPI dose=>10
O=c1c2ccccc2nc2ccccn12,14.0,109.3*,-6.1,0.6,-5.2,163.0*,150.5*,
CCS(=O)(=O)Nc1cccc(C2=NN(S(=O)(=O)CC)C(c3cccs3)C2)c1 (stereo not given),5.5,-0.2,-15.6,1.5,3.3,.,.,
O=C(COc1ccc2ccc(=O)oc2c1)NC(Cc1ccc(Cl)cc1)C(=O)O (stereo not given),-3.8,18.1,.,13.7,-2.0,.,.,
Cc1nn(C)cc1-c1cc(C(=O)O)c2ccccc2n1,4.0,81.7*,-6.5,7.0,-2.2,18.0,6.6,GDH-TPI dose=3.33*
O=C(O)COc1ccccc1C=NNC(=O)CSc1nc2ccccc2c(=O)n1-c1ccc(Cl)cc1,.,.,13.9,.,.,.,.,
CNC(=S)N1CCN(c2c(F)cc3c(=O)c(C(=O)O)cn(C4CC4)c3c2OC)CC1C (stereo not given),23.8,13.8,.,8.8,99.7,.,.,
CCC(C)C1CNCCN1CCc1cc(C(F)(F)F)cc(C(F)(F)F)c1 (stereo not given),.,.,14.3,.,.,.,.,
O=C(CSc1ccc(-c2nc3ccccc3[nH]2)cn1)Nc1ccc(S(=O)(=O)N2CCCC2)cc1,-19.5,7.5,.,20.9,2.1,.,.,
COc1ccc(CCNc2oc(-c3ccccc3OC)nc2C#N)cc1OC,-3.7,86.2*,4.6,9.0,2.5,96.0*,69.6*,
CCCCCCSc1cc(-c2nc3cc(C)ccn3c2NCCCC)ccc1OC,.,12.5,.,15.0,-3.1,.,.,
Cc1nnc(SCC(=O)NC2CCS(=O)(=O)C2)n1Cc1ccccc1 (stereo not given),-19.6,2.8,-8.3,0.6,-4.2,.,.,
